D2 ag-1: activates the human D2 dopamine receptor | AID 485358 | activation, % at 2 µM | 340,000 compounds, 0.53% hits | P14416 | HEK293 T-REx D2 cells, calcium flux agonist mode;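 active = activation over 3 SD above normal in the single-dose calcium agonist read, cut at about 30% in these data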; also: 0% is about no effect
Target sequence (P14416 whole entry, looked up): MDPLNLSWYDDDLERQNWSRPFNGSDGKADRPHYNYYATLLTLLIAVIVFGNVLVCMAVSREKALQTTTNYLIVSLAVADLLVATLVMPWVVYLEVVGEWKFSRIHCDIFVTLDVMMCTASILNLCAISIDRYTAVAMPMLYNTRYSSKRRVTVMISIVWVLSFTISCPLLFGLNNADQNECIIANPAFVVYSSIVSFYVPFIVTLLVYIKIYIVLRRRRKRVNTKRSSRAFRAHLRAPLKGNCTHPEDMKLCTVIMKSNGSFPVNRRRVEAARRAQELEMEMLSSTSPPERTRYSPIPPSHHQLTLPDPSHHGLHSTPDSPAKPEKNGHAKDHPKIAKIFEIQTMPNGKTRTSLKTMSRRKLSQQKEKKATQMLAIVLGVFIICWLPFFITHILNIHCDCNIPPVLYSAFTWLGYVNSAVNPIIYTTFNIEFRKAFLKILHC
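Calcium-flux readout, 1 cycle/sec over 180 s following compound pin transfer, in inducible HEK293 Trex D2 cells (force-coupled); dopamine controls included. Positive calcium responses during this window marked compounds as potential agonists.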
D2 ag-2: activates the human D2 dopamine receptor. P14416. DiscoveRx PathHunter D2 beta-arrestin, luminescence, 90 min; 100% = 57 uM dopamine signal. activation, % (concentration not given with the values). 360,000 compounds, 0.084% hits; in the data active = activation above about 40%
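DiscoveRx PathHunter D2 beta-arrestin cells (2,100/well) attached overnight, then compound-stimulated 90 min at 37 C in HBSS/10 mM HEPES/0.1% Tween-20 buffer; beta-galactosidase complementation read by luminescence after 1 h at ambient temperature. Dopamine 57 uM final (EC100) as control.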
D2 antagonist: antagonists of human D2 dopamine receptor | P14416 | 340,000 compounds, 2% hits | HEK293 TREx D2 cells, calcium flux, dopamine EC80 | inhibition, % at 10 µM | AID 485344; in the data active = inhibition above about 30%; inactive = below that, where a call was filed; also: 0% is about no effect
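Read-out: kinetic calcium fluorescence (1 cycle/s) in inducible HEK293 T-REx D2 cells after an EC80 dopamine addition that followed 180 s compound preincubation. Loss of the dopamine response indicates antagonism.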
D2 PAM-1: positive allosteric modulators of human D2 dopamine receptor. P14416. DiscoveRx D2 beta-arrestin cells, luminescence, 90 min; 100% = 57 uM dopamine signal. potentiation, % (concentration not given with the values). 360,000 compounds, 0.23% hits. AID 624464; in the data active = potentiation above about 50%
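PathHunter D2 cells, attached overnight at 37 deg C, received compound in DMSO plus dopamine at EC20 (50 nM final) for 90 min at 37 deg C. Beta-arrestin recruitment was read as luminescence after 1 h with detection reagent at ambient temperature.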
D2 PAM-2: D2 dopamine receptor (human) potentiation; 340,000 compounds, 0.34% hits; potentiation, % at 10 µM; P14416; HEK293 T-REx D2, calcium flux, EC20 dopamine potentiation;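 active = potentiation over 3 SD above the plate norm, cut at about 30% in these data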; also: 0% is about no effect
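Tetracycline-induced Hek293 Trex D2 cells, force-coupled to calcium, loaded with no-wash calcium dye. Compound added with 180 s kinetic read for agonism, then EC20 dopamine and a further 180 s read for potentiation.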
* hit, by the source's call. Hits are enriched below; roughly 2.4% of the tested compounds scored in any of these assays.

What do the screens show for `CCCc1cc(C(=O)Nc2ccc(F)c(Cl)c2)no1`?
D2 ag-1: 0.5; D2 ag-2: -4.4; D2 antagonist: 35.1*; D2 PAM-1: -16.1; D2 PAM-2: -21.0

Results for Cc1cc(=O)oc2cc(OC(=O)c3cncc(Br)c3)ccc12 ?
D2 ag-1: 0.0; D2 ag-2: -5.6; D2 antagonist: 30.8*; D2 PAM-1: -4.0; D2 PAM-2: -7.8

How did CN(C)CCCNc1oc(/C=C/c2ccc(F)cc2)nc1C#N do in these assays?
D2 ag-1: -0.1; D2 PAM-2: -1.7

How did COc1cc(-c2nc(CN3CCN(c4ncccn4)CC3)c(C)o2)ccc1F do in these assays?
D2 ag-1: 30.6*; D2 ag-2: inconclusive; D2 antagonist: 1.3; D2 PAM-1: -5.3; D2 PAM-2: -6.0

Results for Cc1ccc(-c2nnc(Nc3ccc(O)cc3)c3ccccc23)cc1S(=O)(=O)NCC1CCCO1 (stereo not drawn) ?
D2 PAM-2: -0.7

Results for COc1ccc(-c2coc3c(C(=O)Nc4cccc(NS(C)(=O)=O)c4)cccc23)c(C)c1 ?
D2 ag-2: -2.1; D2 PAM-1: -3.0

What do the screens show for `COc1ccc(N(C)S(=O)(=O)c2cccc(C(=O)NCC(c3cccs3)N(C)C)c2)cc1` (stereo not drawn)?
D2 ag-1: 1.3; D2 ag-2: 0.6; D2 antagonist: 46.1*; D2 PAM-1: -37.4; D2 PAM-2: -24.1

What do the screens show for `CCOC(=O)c1c(NC(=O)c2cc(-c3cccc(Cl)c3)on2)sc(C(C)=O)c1C`?
D2 ag-1: -0.2; D2 PAM-2: -10.1

Results for Cc1cccc(NC(=O)c2sc3nc4n(c(=O)c3c2C)N=C(c2ccc(F)cc2)CS4)c1C ?
D2 ag-1: 0.4; D2 PAM-2: -3.5

How did Cc1ccccc1-c1noc(CSc2nnc(Cc3ccccc3)n2-c2ccc(F)cc2)n1 do in these assays?
D2 ag-1: 2.4; D2 PAM-2: 0.1

What do the screens show for `CC(=O)N1CCN(C(c2ccccc2)c2ccccc2)CC1`?
D2 ag-2: -3.3; D2 PAM-1: -5.8

What do the screens show for `Cc1ncoc1C(=O)N1CCCC(C(=O)c2ccc(-c3ccccc3)cc2)C1` (stereo not drawn)?
D2 ag-1: -1.3; D2 ag-2: -0.5; D2 antagonist: 51.7*; D2 PAM-1: -6.7; D2 PAM-2: -5.6

How did COc1ccccc1C(CNC(=O)c1ccco1)N1CCCC1 (stereo not drawn) do in these assays?
D2 ag-1: 0.7; D2 ag-2: -5.0; D2 antagonist: 37.3*; D2 PAM-1: -10.3; D2 PAM-2: -12.9

How did Oc1ccccc1C1Nc2cccc3cccc(c23)N1 do in these assays?
D2 ag-1: 0.7; D2 ag-2: 13.1; D2 antagonist: -2.5; D2 PAM-1: 60.5*; D2 PAM-2: 20.4

How did COc1cccc(Cn2c(=O)n(-c3ccccc3C)c(=O)c3c2c2cc(C)ccc2n3C)c1 do in these assays?
D2 ag-1: -1.9

What do the screens show for `CCN(CC)S(=O)(=O)c1ccc(NC(=O)Cn2c(=O)sc3ccccc32)cc1`?
D2 ag-1: 1.2; D2 ag-2: -1.0; D2 antagonist: 43.0*; D2 PAM-1: -11.9; D2 PAM-2: 3.2

What do the screens show for `CC(C)c1nnc(NC(=O)C2CCCN2C(=O)Nc2ccccc2F)s1` (stereo not drawn)?
D2 ag-1: -0.4; D2 ag-2: -2.3; D2 antagonist: 38.0*; D2 PAM-1: -5.7; D2 PAM-2: -6.4

What do the screens show for `Cc1nn(-c2ccccc2)c2c1cc1c(=O)[nH]c(=O)nc-1n2-c1cccc(C(F)(F)F)c1`?
D2 ag-1: -0.5; D2 PAM-2: 15.8

What do the screens show for `Cc1c(C(=O)N2CCCC2)sc(NC(=O)c2ccc(Cl)cc2)c1C#N`?
D2 ag-1: 0.1; D2 ag-2: -0.9; D2 antagonist: 91.2*; D2 PAM-1: -8.6; D2 PAM-2: -24.1

How did O=C(Nc1ccc(S(=O)(=O)N2CCc3ccccc3C2)cc1)C1CCCO1 (stereo not drawn) do in these assays?
D2 ag-1: 0.4; D2 ag-2: -1.7; D2 antagonist: 11.4; D2 PAM-1: -10.6; D2 PAM-2: -15.3

What do the screens show for `COc1ccccc1CN1C[C@@H]2C[C@@H](C3=Cc4cc(Cl)ccc4OC3)N3CCC[C@@]23C1=O`?
D2 ag-1: 1.1; D2 ag-2: -1.4; D2 antagonist: 30.6*; D2 PAM-1: -1.6; D2 PAM-2: 5.9

What do the screens show for `COc1ccc2cc(-c3nc4ccc(C(=O)O)cc4[nH]3)c(=O)oc2c1`?
D2 ag-1: -0.3; D2 PAM-2: 1.9

Results for O=C(Nc1ccc(N2CCN(Cc3ccccc3Cl)CC2)cc1)c1cccnc1 ?
D2 ag-1: 1.0; D2 ag-2: 0.3; D2 antagonist: 15.2; D2 PAM-1: -6.5; D2 PAM-2: -3.1

Results for Cn1c(=O)c2c(nc(NCc3ccco3)n2C/C=C/c2ccccc2)n(C)c1=O ?
D2 ag-1: -1.0; D2 ag-2: 11.5; D2 antagonist: -3.6; D2 PAM-1: 63.9*; D2 PAM-2: 10.0

Results for Cc1ccc(C2CC(c3ccccc3)=NN2c2ccccc2)o1 (stereo not drawn) ?
D2 ag-1: -0.9; D2 ag-2: -5.8; D2 antagonist: 35.6*; D2 PAM-1: -8.9; D2 PAM-2: -2.6

What do the screens show for `COC(=O)c1c(NC(=O)CCCOc2ccc(C)cc2)sc2c1C(C(=O)OC)CC2` (stereo not drawn)?
D2 ag-1: -0.2; D2 PAM-2: 6.3

What do the screens show for `COc1cccc(N2CCN(C(=O)CCc3c(C)nc4c(c3C)c(=O)n(C)c(=O)n4C)CC2)c1`?
D2 ag-1: -1.3; D2 PAM-2: 7.1

What do the screens show for `COc1ccc(CNc2ncnc(N)n2)cc1`?
D2 ag-1: 1.3; D2 ag-2: -1.1; D2 antagonist: 13.5; D2 PAM-1: 4.0; D2 PAM-2: -6.3

Results for Clc1ccc(OCc2nnc(-c3ccccc3Br)o2)cc1 ?
D2 ag-1: 0.5; D2 ag-2: -0.8; D2 antagonist: 36.4*; D2 PAM-1: 0.4; D2 PAM-2: -1.2

How did O=C(CCC(=O)Nc1ccccc1)N/N=C/C=C/c1ccccc1 do in these assays?
D2 ag-1: -0.1; D2 ag-2: 0.7; D2 antagonist: 30.3*; D2 PAM-1: -2.2; D2 PAM-2: -10.4

How did FC(F)(F)c1cccc(CC2CN(Cc3ccccc3)Cc3ccccc3N2c2cc(Cl)cc(Cl)c2)c1 (stereo not drawn) do in these assays?
D2 ag-2: -7.6; D2 PAM-1: -0.6

What do the screens show for `COc1ccc(C)cc1NC(=O)Cn1cc(S(=O)(=O)N2CCC(C)CC2)c2ccccc2c1=O`?
D2 PAM-2: -8.8

How did CCc1ccc(S(=O)(=O)c2cn(Cc3ccccc3)c3cc(N4CCCC4)c(F)cc3c2=O)cc1 do in these assays?
D2 ag-1: 0.0; D2 PAM-2: -6.3

Results for CC(C)(C)c1ccc(OCC(=O)NNC(=O)C2CCCO2)cc1 (stereo not drawn) ?
D2 ag-1: -0.1; D2 ag-2: -3.3; D2 antagonist: 5.1; D2 PAM-1: 1.2; D2 PAM-2: -2.3

Results for Cn1c(=O)c2c(nc(NCC3CCCC(CN)C3)n2Cc2ccc(Cl)cc2Cl)n(C)c1=O (stereo not drawn) ?
D2 ag-1: 0.2; D2 ag-2: inconclusive; D2 antagonist: -14.4; D2 PAM-1: -1.9; D2 PAM-2: 9.0
